Assay results published in PubChem BioAssay AID1159580 (chemical genetic matrix, 2015).
Several values for one entry are separate records, joined by “and”; a condition that tells them apart may be missing. Equal values may be shown once. Among all 5,500 compounds or so, about 2,000 (36%) were called active. Another 18% or so got no clear call; they are omitted. No stated cut-off is given here; in the data, active means normalized growth mostly below about 0.91 (no sharp cut-off); inconclusive means no clear call, values can overlap the other calls; inactive means mostly above about 0.92. Some of the results follow.

Experiment: chemical genetic growth profiling, strain panel (AID 1159580);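 further: tested at 20 µM; growth read once vehicle control cultures reached saturation at 30 °C; 1 = growth at the plate median or of vehicle wells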
Details: S. cerevisiae deletion strains, growth OD

Measured: normalized growth

CC(=O)[C@@]1(O)CCC2C3CCC4=CC(=O)CC[C@]4(C)C3CC[C@@]21C (stereo partly drawn)
inactive: locus YAL021C, strain ccr4, stronger effect = lower value 0.99 | locus YAL026C, strain drs2, stronger effect = lower value 0.992 | locus YAL030W, strain snc1, stronger effect = lower value 0.998 | locus YBL061C, strain skt5, stronger effect = lower value 0.991 | locus YBR009C, strain hhf1, stronger effect = lower value 0.995 | locus YBR021W, strain FUR4, stronger effect = lower value 1.01 | locus YBR023C, strain chs3, stronger effect = lower value 0.995 | locus YBR171W, strain sec66, stronger effect = lower value 0.985 | locus YBR229C, strain ROT2, stronger effect = lower value 0.993 | locus YBR231C, strain swc5, stronger effect = lower value 0.999 | locus YBR279W, strain paf1, stronger effect = lower value 0.986 | locus YCL011C, strain gbp2, stronger effect = lower value 0.997 | locus YCL016C, strain dcc1, stronger effect = lower value 0.992 | locus YCL029C, strain bik1, stronger effect = lower value 1.01 | locus YCL061C, strain MRC1, stronger effect = lower value 0.987 | locus YCL069W, strain vba3, stronger effect = lower value 0.996 | locus YCR088W, strain abp1, stronger effect = lower value 0.988 | locus YDL005C, strain med2, stronger effect = lower value 0.975 | locus YDL035C, strain GPR1, stronger effect = lower value 1.01 | locus YDL040C, strain nat1, stronger effect = lower value 0.993 | locus YDL074C, strain BRE1, stronger effect = lower value 1.04 | locus YDL101C, strain DUN1, stronger effect = lower value 0.996 | locus YDL134C, strain PPH21, stronger effect = lower value 0.99 | locus YDL185W, strain tfp1, stronger effect = lower value 1.01 | locus YDL192W, strain arf1, stronger effect = lower value 0.992 | locus YDR001C, strain nth1, stronger effect = lower value 0.989 | locus YDR069C, strain doa4, stronger effect = lower value 0.996 | locus YDR101C, strain arx1, stronger effect = lower value 1.04 | locus YDR159W, strain sac3, stronger effect = lower value 0.931 | locus YDR162C, strain NBP2, stronger effect = lower value 0.977 | locus YDR195W, strain ref2 0.995 | locus YDR297W, strain sur2, stronger effect = lower value 0.994 | locus YDR318W, strain mcm21, stronger effect = lower value 0.99 | locus YDR334W, strain swr1, stronger effect = lower value 0.992 | locus YDR335W, strain msn5, stronger effect = lower value 1.01 | locus YDR388W, stronger effect = lower value 1.01 | locus YDR392W, strain spt3, stronger effect = lower value 0.891 | locus YDR502C, strain sam2, stronger effect = lower value 1.01 | locus YEL003W, strain gim4, stronger effect = lower value 0.999 | locus YEL037C, strain rad23, stronger effect = lower value 0.993 | locus YEL061C, strain CIN8 (second series), stronger effect = lower value 0.993 | locus YEL061C, strain CIN8, stronger effect = lower value 0.995 | locus YER015W, strain faa2, stronger effect = lower value 0.998 | locus YER016W, strain bim1, stronger effect = lower value 0.99 | locus YER110C, stronger effect = lower value 1.01 | locus YER111C, strain swi4, stronger effect = lower value 0.987 | locus YER155C, strain BEM2 (second series), stronger effect = lower value 0.995 | locus YER155C, strain BEM2, stronger effect = lower value 1 | locus YER167W, strain BCK2, stronger effect = lower value 0.994 | locus YFR010W, strain ubp6, stronger effect = lower value 1.01 | locus YGL078C, strain dbp3, stronger effect = lower value 1.04 | locus YGL086W, strain mad1, stronger effect = lower value 1.03 | locus YGL167C, strain pmr1, stronger effect = lower value 0.983 | locus YGL173C, strain kem1, stronger effect = lower value 0.99 | locus YGL227W, strain vid30, stronger effect = lower value 0.994 | locus YGL240W, strain doc1, stronger effect = lower value 0.989 | locus YGL248W, strain PDE1, stronger effect = lower value 0.985 | locus YGL253W, strain hxk2, stronger effect = lower value 0.997 | locus YGR078C, strain PAC10, stronger effect = lower value 0.991 | locus YGR135W, strain pre9, stronger effect = lower value 0.966 | locus YGR252W, strain gcn5, stronger effect = lower value 1.04 | locus YHR013C, strain ard1, stronger effect = lower value 0.989 | locus YHR027C, strain rpn1, stronger effect = lower value 0.992 | locus YHR030C, strain SLT2, stronger effect = lower value 1 and 0.968 | locus YHR079C, strain IRE1 (second series), stronger effect = lower value 1.01 | locus YHR079C, strain IRE1, stronger effect = lower value 0.983 | locus YHR094C, strain hxt1, stronger effect = lower value 0.999 | locus YHR129C, strain ARP1, stronger effect = lower value 0.993 | locus YHR142W, strain chs7, stronger effect = lower value 0.993 | locus YHR200W, strain rpn10, stronger effect = lower value 1.02 | locus YIL066C, strain RNR3, stronger effect = lower value 0.994 | locus YIL073C, strain SPO22, stronger effect = lower value 1.03 | locus YIL125W, strain kgd1, stronger effect = lower value 1.03 | locus YIR030C, strain dcg1, stronger effect = lower value 1.01 | locus YJL092W, strain hpr5, stronger effect = lower value 0.991 | locus YJL095W, strain BCK1 (second series), stronger effect = lower value 0.992 | locus YJL095W, strain BCK1, stronger effect = lower value 0.96 and 0.984 | locus YJL115W, strain asf1, stronger effect = lower value 0.987 | locus YJL129C, strain trk1, stronger effect = lower value 0.955 | locus YJL134W, strain LCB3, stronger effect = lower value 0.998 | locus YJL154C, strain vps35, stronger effect = lower value 0.987 | locus YJL164C, strain tpk1, stronger effect = lower value 0.985 | locus YJL166W, strain qcr8, stronger effect = lower value 0.998 | locus YJL168C, strain set2, stronger effect = lower value 1 | locus YJL187C, strain SWE1 (second series), stronger effect = lower value 0.994 | locus YJL187C, strain SWE1, stronger effect = lower value 0.997 | locus YJR043C, strain POL32, stronger effect = lower value 1.05
active: locus YDR137W, strain rgp1, stronger effect = lower value 0.815
